Compounds with a hit are over-represented: about 8.9% of the library has one in this group of screens.
ALDH1A1 inh – inhibitors of human aldehyde dehydrogenase 1A1; P00352; Purified ALDH1A1, NADH fluorescence, propionaldehyde substrate; Potency, µM (titrated, usually from 75.3 µM), without a hit: at the highest dose activity, negative = inhibition, actives largely listed as inhibitors; actives 7.3% (n = 220,000); AID 1030; active = well fitted inhibition curve with a large enough effect, not every such curve was filed as active; inconclusive = small, poorly fitted or top-dose-only effect, or another doubt; inactive = no such curve, though single readings can be large or run the other way;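 also: potency is read from the fitted curve at half-maximal effect; plate controls were no enzyme wells and a reference inhibitor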
HPGD block – inhibitors of human 15-hydroxyprostaglandin dehydrogenase (HPGD). Potency, µM, for the others: top-dose activity change, negative = inhibition, hits mostly inhibitors. purified HPGD, NADH fluorescence kinetic, PGE2 substrate. P15428. actives 4.3% (n = 150,000); active = well fitted inhibition curve with a large enough effect, not every such curve was filed as active; inconclusive = small, poorly fitted or top-dose-only effect, or another doubt; inactive = no such curve, though single readings can be large or run the other way; also: potency is read from the fitted curve at half-maximal effect
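NADH formation kinetics: reaction with 30 uM PGE2 and 1 mM NAD+ (final), 20 nM enzyme, Tris-HCl pH 8 with Tween 20, after 15 min compound preincubation at room temperature. Fluorescence change, last versus first of five reads.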
IMPase inh – membrane-permeable compound that blocks inositol monophosphatase; P97697; CHO-M1 cells, IP1 accumulation, HTRF TR-FRET ratio; inhibition (IP1 accumulation), % at 46.1 µM; 120,000 tested, under 10 active; AID 901; active = well fitted curve in the direction sought with a large enough effect in the signal ratio, not every such curve was filed as active; inconclusive = small, poorly fitted or top-dose-only effect, or a change in a side signal; inactive = no such curve, though single readings can be large or run the other way; the % refers to the signal ratio;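 also: cells stimulated with carbachol in lithium chloride buffer; plate controls were DMSO basal wells for no effect and reference inhibitor wells for full effect; higher means more IMPase inhibition seen as more IP1 and lower FRET ratio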
Target sequence (P97697 whole entry, looked up): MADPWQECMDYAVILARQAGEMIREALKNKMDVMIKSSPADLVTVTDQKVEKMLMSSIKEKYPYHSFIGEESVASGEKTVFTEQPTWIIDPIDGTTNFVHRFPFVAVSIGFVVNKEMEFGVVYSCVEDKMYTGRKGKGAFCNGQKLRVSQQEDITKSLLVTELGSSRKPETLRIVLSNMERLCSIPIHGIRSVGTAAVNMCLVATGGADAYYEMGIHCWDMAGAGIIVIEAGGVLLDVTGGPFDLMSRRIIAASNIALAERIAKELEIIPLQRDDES
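In this qHTS, compounds (final up to 46 uM) act on CHO-M1 cells that are then activated through the M1 receptor with carbachol, in pH 7.4 buffer containing 50 mM LiCl, for 30 min. IP1 accumulation is quantified by the IP-One immunoassay.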
ALOX12 inhib – blocks human 12-lipoxygenase activity. P18054. purified 12-hLO, xylenol orange hydroperoxide absorbance. Potency, µM (series often up to 57.1 µM), without a hit: at the top dose activity change, negative = inhibition, usual class: inhibitors. actives 0.12% (n = 150,000). AID 1452; also: potency is read from the fitted curve at half-maximal effect; nearly all actives have a fitted effect of over 55% in size
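Lipoxygenase turnover measured by absorbance at 573 and 405 nm after Fe-XO development. Human 12hLO 150 nM, arachidonate 40 uM, pH 7.0 Hepes buffer with detergent; 15 min compound preincubation, 30 min reaction.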
IMPase Li cell – IMPase inhibition in cells with lithium potentiation; Potency, µM (titrated, usually from 59.4 µM), for inactives: at the highest dose activity, negative = IMPase inhibition, most hits filed as inhibitors; CHO-M1 cells, IP1 TR-FRET (IP-One), carbachol + lithium; actives 0.35% (n = 210,000); AID 1457;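 also: IP1 builds up when IMPase is blocked and the TR-FRET signal falls; potency is read from the fitted curve at half-maximal effect; plate controls were basal vehicle for no effect and high inhibitor control for full effect; nearly all actives have a fitted effect of over 50% in size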
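Lithium-sensitised IP1 accumulation assay; M1-expressing CHO cells treated 30 min at 37C with compound. Competitive antibody detection by time-resolved FRET followed a 10 min room-temperature lysis step.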
NPSR antag – blocks cAMP signaling of the human neuropeptide S receptor | Q6W5P4 | CHO-NPSR cells, cAMP TR-FRET, antagonist mode | Potency, µM (top dose mostly 38.3 µM), for the others: at the top dose activity change, negative = inhibition, hits mostly inhibitors | actives 1% (n = 220,000) | AID 1461; also: potency is read from the fitted curve at half-maximal effect; nearly all actives have a fitted effect of over 50% in size
Target sequence (Q6W5P4 whole entry, looked up): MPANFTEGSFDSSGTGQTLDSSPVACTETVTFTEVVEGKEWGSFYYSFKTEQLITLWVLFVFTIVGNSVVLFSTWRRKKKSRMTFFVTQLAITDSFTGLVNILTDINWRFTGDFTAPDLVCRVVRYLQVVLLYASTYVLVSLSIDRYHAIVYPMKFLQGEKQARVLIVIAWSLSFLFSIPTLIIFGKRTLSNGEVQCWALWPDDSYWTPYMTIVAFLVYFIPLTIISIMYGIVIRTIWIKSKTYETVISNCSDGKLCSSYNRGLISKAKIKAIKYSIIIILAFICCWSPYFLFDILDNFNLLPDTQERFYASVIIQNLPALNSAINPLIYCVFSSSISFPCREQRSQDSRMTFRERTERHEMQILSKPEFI
Numbers without * were called inactive; ? = inconclusive; . = no result shown; [ ] = dose if it differs, or a comment. Unless noted, calls follow the shape of the dose curve; as a rule, active = well fitted curve in the direction sought with a large enough effect; inconclusive = small, poorly fitted or top-dose-only effect, or another doubt; inactive = no such curve, though single readings can be large; an effect the other way counts as inactive or inconclusive. Unless noted, % is scaled to controls: 0 for no effect and ±100 for the full control effect.

SMILES | ALDH1A1 inh | HPGD block | IMPase inh | ALOX12 inhib | IMPase Li cell | NPSR antag
COC(=O)/C(=C/c1ccco1)NC(=O)c1ccco1 | 10µM* | -17% | . | -1% | 5% | 6%
CCOC(=O)C(=O)Nc1nnc(C2CCCCC2)s1 | 32µM* | 16µM* | 0 | -3% | 12%[38.3 µM] | -6%[46.1 µM]
O=C(NNC(=S)NCc1ccccc1)c1ccccc1OC(F)F | -12% | -9% | . | 0% | 3% | 12%
COc1ccc(-c2cnc(NCc3cc4c(cc3[N+](=O)[O-])OCO4)n2C)cc1 | ? | 2% | 15 | 6% | 11% | -6%
O=C(CSc1c2c(nc3cc(Cl)ccc13)CCCC2)NCCN1CCOCC1 | 0% | . | . | . | -20% | 7%
COc1ccc(NC(=O)c2sc(SCc3ccccc3)nc2N)cc1 | 13µM* | ? | -2 | 1% | 10% | -30%[46.1 µM]
O=C(NC1(C(F)(F)F)NC(=O)N(CCc2ccccc2)C1=O)c1ccc(Cl)cc1 (configuration not stated) | . | . | 23 | . | . | .
Cc1cc(O)cc2c(=O)c3ccccc3sc12 | ? | . | . | . | -9% | -1%
CCOC(=O)C1CCN(C(=O)c2ccccc2NC(=O)c2ccc(Cl)cc2)CC1 | 3% | -8% | . | 0% | -2% | 8%
O=[N+]([O-])c1ccc(C[n+]2cc(-c3ccccc3)n3c2CCCCC3)cc1 | 7% | . | . | . | 8% | 18%
CCC1CSC(Nc2ccc(C(=O)/C=C/c3ccc(Br)cc3)cc2)=N1 (configuration not stated) | 2% | ? | . | 0% | -2% | -59%
COC(=O)CNC(=O)C1CCCN1C(=O)CNC(=O)OC(C)(C)C (configuration not stated) | 5% | -3% | -4 | 2% | 15%[38.3 µM] | -6%[46.1 µM]
CCN1/C(=C/c2cc[n+](C)cc2)C=Cc2cc(C)ccc21 | ? | -1% | . | 0% | 48% | -27%
CC(C)Oc1ccc(C(=O)NC(=S)Nc2ccc(CN3CCOCC3)cc2)cc1 | 7.1µM* | -11% | . | 1% | 10% | 6%
Cc1ccc(-c2ccc(CCC(=O)O)n2NC(=O)c2cccs2)cc1 | 11% | -21% | 7 | ? | 5%[38.3 µM] | -35%[46.1 µM]
CCN(CC(=O)NC(c1ccccc1)c1ccccc1)Cc1nc2ccccc2c(=O)[nH]1 | 18µM* | -18% | 2 | -8% | 7%[38.3 µM] | ?
CCCCC1=CC2=C(c3ccco3)C(=O)C(C)(OC(=O)c3ccc(OC)cc3)C(=O)C2=CN1CCOC (configuration not stated) | 6%[13.5 µM] | 2% | . | -1%[11.4 µM] | -19% | -20%
COC(=O)c1cc(OC)c(OC)cc1NC(=S)Nc1cccc(Cl)c1 | ? | -16% | 2 | -3% | ? | -7%[46.1 µM]
CC(C)OC(=O)c1cn(-c2ccccc2)nc1-c1ccco1 | 11µM* | -24% | 1 | -9% | 23%[38.3 µM] | ?
COc1ccc(OCCNC(=O)Nc2cc(F)c(F)cc2Cl)cc1 | 11% | . | . | . | 6% | -31%
CCCNC(=O)c1nnsc1S(=O)c1ccc(Cl)cc1 (configuration not stated) | 11µM* | . | . | . | 16% | -33%
Cc1ccccc1NC(=S)NC(=O)CCc1ccccc1 | ? | -8% | -2 | ? | -10%[38.3 µM] | -9%[46.1 µM]
CCN1C(=O)N/C(=C/c2ccc(C)o2)C1=O | 15µM* | -23% | . | -4% | 4% | -23%
O=C(CSCc1ccccc1Cl)NNC(=S)Nc1ccccc1 | 14µM* | -21% | -1 | -15% | 12%[38.3 µM] | -7%[46.1 µM]
CC(C)OC(=O)CC(NC(=O)OC(C)(C)C)c1ccccc1 (configuration not stated) | 13% | -7% | . | 1% | 11% | 10%
SMILES | ALDH1A1 inh | HPGD block | IMPase inh | ALOX12 inhib | IMPase Li cell | NPSR antag
COCCOC(=O)c1[nH]c2c(c1C)C(=O)CC(c1ccco1)C2 (configuration not stated) | ? | -11% | 4 | -7% | 27%[38.3 µM] | ?
O=S(=O)(Nc1nc2ccccc2nc1N1CCN(c2ccccn2)CC1)c1ccc(Cl)cc1 | 11µM* | -8% | 9 | -2% | 2% | 2%[46.1 µM]
N#CCCN(Cc1cccnc1)C(=O)Nc1ccc(Cl)c(Cl)c1 | -7% | -3% | 0 | 1% | 22%[38.3 µM] | -10%[46.1 µM]
O=C(O/N=C1\CCCCC1c1ccc([N+](=O)[O-])cc1[N+](=O)[O-])c1c(F)cccc1F (configuration not stated) | 18µM* | -5% | 7 | -3% | 13%[38.3 µM] | ?
CCCCCNC(=O)c1ccc2c(=O)n(CC3CCCO3)c(=S)[nH]c2c1 (configuration not stated) | ? | . | . | . | -1% | -18%
Cc1nnc(NC(=O)CSc2nnc(C)n2Cc2ccccc2)s1 | 11% | -9% | -7 | 10% | 0% | 2%[46.1 µM]
COc1ccc(NC(=O)c2cccc(OS(=O)(=O)N(C)C)c2)cc1 | 4µM* | . | . | . | 15% | 19%
CCSc1nnc(-c2cnn(-c3ccccc3)c2-n2cccc2)n1C | ? | ? | -1 | 0% | 30%[38.3 µM] | -13%[46.1 µM]
COc1ccc(-n2c(=S)[nH]c3cc(C(=O)NCCCN4CCCC4=O)ccc3c2=O)c(OC)c1 | 14µM* | -16% | -2 | 1% | 22%[38.3 µM] | -7%[46.1 µM]
Cc1ccc(C(=O)Nc2ccc3c(c2)n(C)c(=O)c(=O)n3C)cc1 | . | . | -5 | . | . | .
CN(C)CC(C)(C)CNS(=O)(=O)c1ccc(Cl)cc1 | 2% | . | . | . | 11% | 21%
O=C(Nc1ccc(N2CCOCC2)c(S(=O)(=O)Nc2ccc(Cl)cc2)c1)c1cnccn1 | 2µM* | . | . | . | . | 53%
Cc1cccc(C)c1NC(=O)C1(NC(=O)Cn2cccc([N+](=O)[O-])c2=O)CCCCC1 | 10% | -10% | . | 1% | -6% | 16%
COc1ccccc1NS(=O)(=O)c1cccc(C(=O)NN=C2CCCCCC2)c1 | 13µM* | -17% | . | -4% | 4% | 11%
COc1ccc(N=Nc2c(C)[nH][nH]c2=O)cc1 | -10% | . | . | . | 15% | -19%
COc1ccc(-c2noc(-c3cc(Cl)ccc3Cl)n2)cc1OC | 8% | 0% | 1 | -5% | -1% | -5%[46.1 µM]
COC(=O)C1CCN(C(=O)CN2C(=O)NC(CCc3ccccc3)C2=O)CC1 (configuration not stated) | 14% | -3% | 6 | -1% | 39%[38.3 µM] | -10%[46.1 µM]
COc1ccc(CSc2nnc(C)n2N)cc1Br | 15% | -5% | 0 | 0% | 13%[38.3 µM] | -3%[46.1 µM]
CCCN(C#N)c1nc(NCC)nc(NC(C)C)n1 | 10µM* | -5% | 0 | -9% | -7%[38.3 µM] | -10%[46.1 µM]
NC(=S)N/N=C/c1ccccc1OCCSc1ccc(Cl)cc1 | -6% | 35µM* | . | -40% | 8% | -59%
COC(=O)[C@@H]1CC[C@H](C)[C@@H](c2ccc(C)cc2)N1C(=O)c1ccc(/C=N/O[C@@H](C)CN2CCCCc3nc(C)c(C)cc32)cc1 | ? | ? | . | -2% | 16% | 10µM*
CC(C)CNC(CC(=O)O)c1ccccc1 (configuration not stated) | 6% | . | . | . | -10% | 8%
O=C(Nc1cccc(-c2cnc3ccccc3n2)c1)c1ccco1 | 25µM* | -23% | 0 | 1% | 27%[38.3 µM] | -22%[46.1 µM]

Compound activity (PubChem BioAssay)
